# Compound activity deposited in PubChem by National Center for Advancing Translational Sciences (NCATS).
# Shown are actives, neighbours in structure and some others; about 18% of the full set was active somewhere.
# Six1-Eya2 blk = Six1/Eya2 interaction inhibition. activity change, % (test concentration not listed). 360,000 tested, 0.56% active. AID 651725. AlphaScreen GST-Six1/His-Eya2 binding, biochemical; hits give low values. Q15475+O00167; in the data active means activity change below about -65%; inconclusive means mostly about -30% to -63%
# Target sequence (O00167 whole entry, looked up): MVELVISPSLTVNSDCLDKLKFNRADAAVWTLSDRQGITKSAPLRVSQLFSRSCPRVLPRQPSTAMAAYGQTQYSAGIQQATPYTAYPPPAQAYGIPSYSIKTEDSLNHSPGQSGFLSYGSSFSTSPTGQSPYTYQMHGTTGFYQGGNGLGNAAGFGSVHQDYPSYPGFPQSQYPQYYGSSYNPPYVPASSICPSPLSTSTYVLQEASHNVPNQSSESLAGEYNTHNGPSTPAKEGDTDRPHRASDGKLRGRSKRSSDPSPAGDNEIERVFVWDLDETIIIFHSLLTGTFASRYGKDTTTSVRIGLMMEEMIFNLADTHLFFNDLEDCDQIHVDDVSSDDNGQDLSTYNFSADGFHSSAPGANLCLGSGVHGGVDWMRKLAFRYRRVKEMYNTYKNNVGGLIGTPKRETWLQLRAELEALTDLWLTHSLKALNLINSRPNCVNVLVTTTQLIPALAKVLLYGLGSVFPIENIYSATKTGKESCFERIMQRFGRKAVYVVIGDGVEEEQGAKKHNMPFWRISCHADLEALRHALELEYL
# Target sequence (Q15475 whole entry, looked up): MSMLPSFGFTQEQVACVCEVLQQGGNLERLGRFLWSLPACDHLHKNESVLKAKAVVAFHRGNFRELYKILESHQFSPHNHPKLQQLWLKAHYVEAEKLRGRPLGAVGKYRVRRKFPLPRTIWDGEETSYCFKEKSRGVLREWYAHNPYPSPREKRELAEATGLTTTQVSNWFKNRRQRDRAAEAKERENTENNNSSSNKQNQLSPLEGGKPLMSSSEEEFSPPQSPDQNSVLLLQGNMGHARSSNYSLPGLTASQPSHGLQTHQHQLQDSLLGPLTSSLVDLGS
#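 Homogeneous AlphaScreen proximity assay pairing GST-Six1 with His-tagged Eya2 (added as 5X mix: 250 nM and 500 nM) in 50 mM Tris pH 8.0, 300 mM NaCl, 1 mM TCEP. Glutathione donor and nickel acceptor beads; 1 h, 37 °C, dark.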
# CtBP-E1A blk = CtBP/E1A binding inhibition. AlphaScreen GST-E1A/His-CtBP binding, 1536-well; hits give low values. activity change, % (concentration not given with the values). 340,000 tested, 0.49% active. AID 651724; in the data active means activity change below about -65%; inconclusive means mostly about -30% to -63%
#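 Homogeneous bead-based format: GST-tagged E1A captured on glutathione donor beads, His-tagged CtBP on nickel acceptor beads; compounds precede bead addition by 2 h at 37 °C.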
# TDP1 inh = blocks human tyrosyl-DNA phosphodiesterase 1. recombinant TDP1, AlphaScreen DNA substrate cleavage. Q9NUW8. 350,000 tested, 0.28% active. Potency, µM (highest dose often 130 µM), for inactives: top-dose activity change, negative = inhibition, hits mostly inhibitors; further: potency means the concentration at half of the fitted maximal effect; nearly all actives have a fitted effect of over 40% in size
#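 Compounds were preincubated with Tdp1 (1 nM final) for 15 min at room temperature before substrate (15 nM final) started a 5 min reaction; beads (10 ug/ml final) were then added for 10 min before AlphaScreen detection.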
# TDP1 cell noCPT = qHTS for Inhibitors of human tyrosyl-DNA phosphodiesterase 1 (TDP1): qHTS in cells in absence of CPT; 420,000 tested, 15% active; AID 686978, 2013; DT40 Tdp1-/- hTDP1 cells, no CPT, ATP luminescence, 48 h; Potency, µM (highest dose often 46.2 µM), for inactives: at the highest dose activity change, negative = growth inhibition, usual class: inhibitors; further: potency means the concentration at half of the fitted maximal effect; nearly all actives have a fitted effect of over 55% in size
#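 Chicken DT40 Tdp1-/- cells stably complemented with human TDP1 were seeded at 400 cells/well with DMSO in place of 20 nM camptothecin. After compound pinning, cells grew at least 48 hr at 37 °C; viability read by CellTiter-Glo luminescence.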
# IL1B secr inh = blocks inflammasome-driven IL-1 beta release; THP-1 LPS/ATP IL-1B secretion, AlphaLISA, 16 h; hits give low values; activity change, % at 57.5 µM; 360,000 tested, 4.7% active; in the data active means activity change below about -50%; inconclusive means mostly about -30% to -49%
#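 THP-1 cells pretreated 1 hr with compounds (up to 57.5 uM final), then stimulated with LPS (250 ng/mL final) plus ATP (1.25 mM final); secreted IL-1B measured by AlphaLISA after 16 hr, decreased signal indicating inhibition.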
# TDP1 cell CPT = growth inhibition of DT40 Tdp1-/-;hTDP1 cells with camptothecin (screen for TDP1 inhibitors); chicken DT40 Tdp1-/-;hTDP1 cells + 20 nM CPT, ATP luminescence, 48 h; Potency, µM (highest dose often 46.2 µM), without a hit: top-dose activity change, negative = growth inhibition, hits mostly inhibitors; 420,000 tested, 12% active; further: potency means the concentration at half of the fitted maximal effect; nearly all actives have a fitted effect of over 55% in size
#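 Chicken DT40 Tdp1-/- cells complemented with human TDP1, 400 cells/well, exposed to compounds plus 20 nM camptothecin for at least 48 h at 37 C; viability read as ATP content by CellTiter-Glo luminescence.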
# An asterisk follows results filed as active; ? = inconclusive; . = not tested or not shown; [ ] = another dose, or the depositor's remark. Unless noted, the call rests on the fitted dose curve; in most records, active means well fitted curve in the direction sought with a large enough effect; inconclusive means small, poorly fitted or top-dose-only effect, or another doubt; inactive means no such curve, though single readings can be large; an effect the other way counts as inactive or inconclusive. On the % scale 0 is the no-effect control and ±100 the full control effect.
SMILES,Six1-Eya2 blk,CtBP-E1A blk,TDP1 inh,TDP1 cell noCPT,IL1B secr inh,TDP1 cell CPT
COC(=O)CNC(=O)COC(=O)c1cc(Cl)cc(Cl)c1N,7.3,7.0,-2.4%,-6.5%,23.5,-3.9%
Cn1ccc2cc(OCc3ccccc3)ccc21,1.7,1.2,.,-23.0%,-4.4,2.6%
Cn1c(=O)c2c(ncn2CC(=O)N2CCN(S(=O)(=O)c3ccccc3)CC2)n(C)c1=O,-8.5,-5.0,2.7%,-20.1%,0.0,-16.3%
Cc1cc(-c2ccccc2)nc(N/N=C/c2ccc(O)cc2)n1,-16.7,-16.4,4.5%,?,-100.3*,11.6µM*
CC(C)C1/C(=N/O)CC(c2ccccc2)NC1c1ccccc1 (configuration not stated),3.9,-11.4,4.8%,20.6µM*,-22.7,16.4µM*
O=C(O)c1ccc2nc(-c3ccco3)c(-c3ccco3)nc2c1,?,-25.4,-10.8%,-23.9%,8.1,-9.9%
CCOC(=O)Cn1c(CN(C)Cc2ccccc2)nc2c1c(=O)n(C)c(=O)n2C,-3.2,2.2,.,11.6µM*,-10.5,9.2µM*
COc1ccc(CC(=O)Nc2cc(S(=O)(=O)N3CCOCC3)ccc2N2CCOCC2)cc1,-8.6,7.7,0.0%,-28.5%,16.3,0.5%
COc1ccc(C2CC(c3cccc(Cl)c3)=NN2c2ccc(S(N)(=O)=O)cc2)cc1 (configuration not stated),38.7,41.7,-8.9%[56.1 µM],?,?,?
CCN(CC)S(=O)(=O)c1ccc(N2CCOCC2)c(NC(=O)c2cc(-c3ccccn3)nc3ccccc23)c1,1.5,-0.8,4.7%,9.2µM*,-28.7,13µM*
COc1ccc(CCN2C(=O)CC(C(N)=O)SC2=Nc2ccccc2)cc1 (configuration not stated),-9.4,-2.0,.,-23.3%,.,-14.9%
Cc1cc(C)cc(NC(=O)c2cnn(-c3ccccc3)c2C2CCNCC2)c1,8.1,.,3.6%,16.4µM*,-26.1,?
CCN(Cc1ccccc1)S(=O)(=O)c1c(C(=O)N2CCCC2)c(C)n(C)c1C,1.1,2.2,9.2%,4.8%,3.6,-17.0%
Cc1ccc(NC(=O)C(c2ccccc2)c2ccccc2)nc1,6.8,.,.,?,-8.5,20.6µM*
COc1cc2c(C(=O)N3CCN(c4cccc(C)c4)C(C)C3)cn(CC(C)C)c(=O)c2cc1OC (configuration not stated),.,.,0.0%,?,.,14.6µM*
O=C(O)/C=C/C(=O)N1CCN(C(=O)/C=C/C(=O)O)CC1,1.3,-22.7,8.1%,-9.2%,9.1,0.3%
O=C(Nc1ccc(CN2CCOCC2)cc1)c1ccc(-c2cccc(Cl)c2)o1,-8.5,-6.1,-7.7%,?,-59.9*,?
CCCn1c(SCc2nc(-c3ccccc3OCC)no2)nnc1-c1ccc(Cl)cc1,.,.,3.7%,18.4µM*,.,?
O=C(NNC(=O)c1cccc(S(=O)(=O)N2CCc3ccccc32)c1)c1ccccc1,2.2,1.7,-0.6%,5.17µM*,29.8,?
Cc1cc(NS(=O)(=O)c2ccc(NC(=O)CCCOc3ccc(Cl)cc3)cc2)no1,6.6,1.8,1.9%,-1.1%,18.1,-7.5%
N#Cc1cc2c(nc1SCC(=O)Nc1sc3c(c1C#N)CCC3)CCCCC2,2.3,4.1,6.3%,-21.4%,-7.9,?
COc1ccccc1CN1C[C@@H]2C[C@@H](c3ccccc3OC)N3CCC[C@@]23C1=O,0.8,1.0,.,?,-15.5,16.4µM*
COC(=O)c1ccc(C(=O)OC)c(NC(=O)CN(C)Cc2ccccc2)c1,11.8,-17.0,0.6%,16.4µM*,7.6,-29.8%
Nc1c(C(=O)c2ccccc2)oc2ccc([N+](=O)[O-])cc12,-6.6,-5.5,-0.6%,-6.3%,-6.7,-28.1%
Cc1cccc(N2CC(C(=O)NCC3COc4ccccc4O3)CC2=O)c1C (configuration not stated),-22.3,-13.9,0.5%,5.3%,-15.8,-13.4%
SMILES,Six1-Eya2 blk,CtBP-E1A blk,TDP1 inh,TDP1 cell noCPT,IL1B secr inh,TDP1 cell CPT
COc1cccc(NC(=O)CN2C(=O)COc3ccc(S(=O)(=O)N4CCCCCC4)cc32)c1,-22.0,.,5.2%,?,-24.4,?
CC1=C(c2ccc(Cl)cc2)S(=O)(=O)N=C1N1CCC(C(=O)NCCc2ccco2)CC1,.,.,8.4%,?,.,0.1%
O=C(C(=O)N1CCN(CCN2CCOCC2)CC1)c1ccccc1,42.7,0.0,.,2.1%,0.2,-5.8%
CCOC(=O)c1c(NC(=O)c2ccc(C)cc2)sc2c1CC(C)(C)OC2,-2.5,8.7,?,18.4µM*,-16.2,?
O=[N+]([O-])c1ccc(N/N=C/c2cccc(O)c2O)c(S(=O)(=O)N2CCOCC2)c1,-21.3,-3.6,4.8%,13µM*,27.2,10.3µM*
COc1ccc2[nH]cc(CCNc3cc(-c4cccnc4)ncn3)c2c1,.,.,.,-24.9%,.,?
O=C(NCCOCCn1c(=O)oc2ccccc21)Nc1ccc(F)cc1F,.,.,4.7%,11.6µM*,.,10.3µM*
COc1ccc(C(=O)C2CCCN(C(=O)c3n[nH]c4c3CCCC4)C2)cc1OC (configuration not stated),-12.7,6.6,1.2%,-2.3%,9.0,-5.3%
OCC1OC(c2ccc(OCc3ccccc3)cc2OCc2ccccc2)C(O)C1O (configuration not stated),-18.0,3.8,.,9.2µM*,?,10.3µM*
OCCNc1nc(Nc2ccccc2)nc(Nc2ccccc2)n1,13.7,18.8,7.1%,-23.2%,-12.0,?
COc1ccc(OCc2cc(C(=O)NCCc3ccccc3)no2)c(Cl)c1,7.6,8.7,-5.1%,10.3µM*,0.0,7.31µM*
CCNC(=S)N/N=C(\C)c1ccc(Cl)s1,-18.9,-9.6,8.0%,4.11µM*,0.0,4.11µM*
CCOC(=O)c1c(N)nn(C(=O)C(C)C)c1-c1ccccc1,11.1,7.3,1.2%,13µM*,-8.1,?
CC(=O)CCc1c(C)nc2ccc(C)cc2c1Cl,-2.7,0.0,-1.2%,5.17µM*,?,-7.9%
O=C(C[n+]1cc(-c2ccccc2)n2c1CCC2)Nc1nc(-c2ccccc2)cs1,-4.6,-14.4,-1.1%,23.1µM*,0.0,?
O=[N+]([O-])c1cc(-c2nc(-c3ccncc3)no2)cc([N+](=O)[O-])c1,-13.7,-5.0,2.7%,10.3µM*,32.2,10.3µM*
Cc1ccc(CNC(=O)c2ccc(N3CCc4ccccc43)c([N+](=O)[O-])c2)cc1,?,?,10.5%,?,-21.1,?
